# Source: ChEMBL document CHEMBL1961873, “Compounds: GSK PKIS; Assays: Nanosyn kinase panel” (2012)
# How the values were obtained:
# [1] = target: Serine/threonine-protein kinase pim-2 (Homo sapiens) (UniProt Q9P1W9); settings: at 1 µM;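 also: each value is a mean of the inhibition measurements against the kinase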
# [2] = target: Serine/threonine-protein kinase pim-3 (Homo sapiens) (UniProt Q86V86); settings: at 0.1 µM
# [3] = target: Serine/threonine-protein kinase pim-3 (Homo sapiens) (UniProt Q86V86); settings: at 1 µM
# [4] = target: T1, MAP kinase-activated protein kinase 5 (Homo sapiens) (UniProt Q8IW41); settings: at 0.1 µM
# T1 sequence (whole entry): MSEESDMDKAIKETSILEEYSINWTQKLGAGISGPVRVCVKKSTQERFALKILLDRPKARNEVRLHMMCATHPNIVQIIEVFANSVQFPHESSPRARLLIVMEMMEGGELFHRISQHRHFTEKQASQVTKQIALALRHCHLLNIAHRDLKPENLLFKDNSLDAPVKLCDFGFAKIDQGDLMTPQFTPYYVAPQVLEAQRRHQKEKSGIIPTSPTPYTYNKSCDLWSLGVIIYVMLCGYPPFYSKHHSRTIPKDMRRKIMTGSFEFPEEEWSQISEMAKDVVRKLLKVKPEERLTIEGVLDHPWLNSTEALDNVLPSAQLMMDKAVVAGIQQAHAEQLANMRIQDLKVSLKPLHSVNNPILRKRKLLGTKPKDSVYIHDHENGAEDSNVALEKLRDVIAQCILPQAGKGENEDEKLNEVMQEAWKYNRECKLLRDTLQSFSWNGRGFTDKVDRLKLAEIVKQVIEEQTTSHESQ
# [5] = target: T1, MAP kinase-activated protein kinase 5 (Homo sapiens); settings: at 1 µM
# [6] = target: Serine/threonine-protein kinase SIK1 (Homo sapiens) (UniProt P57059); settings: at 0.1 µM
# Serine/threonine-protein kinase SIK1 (Homo sapiens), sequence (P57059 whole entry): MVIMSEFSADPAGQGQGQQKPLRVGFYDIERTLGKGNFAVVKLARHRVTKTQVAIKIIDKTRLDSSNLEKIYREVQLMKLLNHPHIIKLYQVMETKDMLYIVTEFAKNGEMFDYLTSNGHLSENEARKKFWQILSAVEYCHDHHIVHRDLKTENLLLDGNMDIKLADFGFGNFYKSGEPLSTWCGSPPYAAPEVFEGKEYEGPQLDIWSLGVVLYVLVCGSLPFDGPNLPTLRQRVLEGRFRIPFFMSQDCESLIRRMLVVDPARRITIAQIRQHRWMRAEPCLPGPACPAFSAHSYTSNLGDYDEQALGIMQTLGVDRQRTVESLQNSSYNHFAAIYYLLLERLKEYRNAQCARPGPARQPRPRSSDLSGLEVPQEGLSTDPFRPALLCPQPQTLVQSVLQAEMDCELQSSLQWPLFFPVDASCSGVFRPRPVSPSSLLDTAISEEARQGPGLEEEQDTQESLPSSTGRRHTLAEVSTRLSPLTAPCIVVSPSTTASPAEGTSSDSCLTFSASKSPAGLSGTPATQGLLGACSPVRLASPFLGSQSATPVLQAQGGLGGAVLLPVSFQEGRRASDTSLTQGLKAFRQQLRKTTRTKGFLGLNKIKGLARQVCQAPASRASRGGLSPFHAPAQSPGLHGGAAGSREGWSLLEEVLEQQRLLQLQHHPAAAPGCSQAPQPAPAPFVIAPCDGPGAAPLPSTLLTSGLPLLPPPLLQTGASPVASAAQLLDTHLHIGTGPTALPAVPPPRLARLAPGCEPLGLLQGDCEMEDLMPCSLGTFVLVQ
# [7] = target: Serine/threonine-protein kinase SIK1 (Homo sapiens) (UniProt P57059); settings: at 1 µM
# [8] = target: Serine/threonine-protein kinase SIK2 (Homo sapiens) (UniProt Q9H0K1); settings: at 0.1 µM
# Serine/threonine-protein kinase SIK2 (Homo sapiens), sequence (Q9H0K1 whole entry, looked up): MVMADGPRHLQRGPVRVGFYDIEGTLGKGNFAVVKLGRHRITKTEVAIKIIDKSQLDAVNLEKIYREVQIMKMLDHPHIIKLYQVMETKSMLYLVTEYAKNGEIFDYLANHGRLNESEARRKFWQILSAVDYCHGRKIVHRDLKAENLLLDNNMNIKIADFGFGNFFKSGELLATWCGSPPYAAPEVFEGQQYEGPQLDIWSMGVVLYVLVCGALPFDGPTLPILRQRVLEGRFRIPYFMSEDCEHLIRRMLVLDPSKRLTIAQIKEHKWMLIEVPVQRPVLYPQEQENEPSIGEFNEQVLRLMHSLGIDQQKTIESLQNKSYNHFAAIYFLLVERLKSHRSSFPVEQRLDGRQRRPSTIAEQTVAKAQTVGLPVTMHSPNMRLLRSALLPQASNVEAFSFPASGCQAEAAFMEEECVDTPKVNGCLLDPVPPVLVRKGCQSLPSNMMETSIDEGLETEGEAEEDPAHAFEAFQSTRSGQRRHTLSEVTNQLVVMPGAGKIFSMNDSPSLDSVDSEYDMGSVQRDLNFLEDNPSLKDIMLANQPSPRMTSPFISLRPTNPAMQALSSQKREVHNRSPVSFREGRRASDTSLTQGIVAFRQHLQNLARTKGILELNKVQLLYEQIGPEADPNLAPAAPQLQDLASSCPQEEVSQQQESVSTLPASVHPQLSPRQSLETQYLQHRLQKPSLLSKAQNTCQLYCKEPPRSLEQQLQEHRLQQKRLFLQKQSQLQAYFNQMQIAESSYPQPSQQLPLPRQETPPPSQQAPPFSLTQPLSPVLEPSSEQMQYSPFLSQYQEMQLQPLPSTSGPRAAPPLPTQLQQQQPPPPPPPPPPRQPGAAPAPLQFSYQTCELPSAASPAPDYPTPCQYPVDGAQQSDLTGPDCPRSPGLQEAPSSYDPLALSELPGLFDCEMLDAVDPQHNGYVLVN
# [9] = target: Serine/threonine-protein kinase SIK2 (Homo sapiens) (UniProt Q9H0K1); settings: at 1 µM
# [10] = target: T2, Serine/threonine-protein kinase TBK1 (Homo sapiens) (UniProt Q9UHD2); settings: at 0.1 µM
# T2 sequence (whole entry): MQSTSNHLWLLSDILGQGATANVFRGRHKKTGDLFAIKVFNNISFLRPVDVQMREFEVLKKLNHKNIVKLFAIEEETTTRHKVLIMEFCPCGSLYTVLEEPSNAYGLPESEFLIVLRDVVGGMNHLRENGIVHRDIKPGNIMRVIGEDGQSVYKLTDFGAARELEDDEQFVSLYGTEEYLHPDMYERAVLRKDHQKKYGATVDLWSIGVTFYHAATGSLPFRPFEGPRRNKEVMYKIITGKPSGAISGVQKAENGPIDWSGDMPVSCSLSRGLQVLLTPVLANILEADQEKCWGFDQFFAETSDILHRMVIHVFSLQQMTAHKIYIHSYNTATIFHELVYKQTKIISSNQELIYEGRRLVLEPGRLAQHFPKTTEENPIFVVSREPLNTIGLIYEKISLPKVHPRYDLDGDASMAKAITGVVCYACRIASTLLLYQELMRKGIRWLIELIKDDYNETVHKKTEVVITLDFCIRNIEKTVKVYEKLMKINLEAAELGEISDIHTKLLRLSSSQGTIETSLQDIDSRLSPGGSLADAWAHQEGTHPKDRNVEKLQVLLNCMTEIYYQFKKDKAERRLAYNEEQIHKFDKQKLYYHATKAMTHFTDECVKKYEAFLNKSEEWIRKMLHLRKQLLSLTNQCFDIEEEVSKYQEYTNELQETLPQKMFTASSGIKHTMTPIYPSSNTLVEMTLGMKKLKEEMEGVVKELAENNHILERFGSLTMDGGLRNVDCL
# [11] = target: T2, Serine/threonine-protein kinase TBK1 (Homo sapiens); settings: at 1 µM
# [12] = target: T3, Testis-specific serine/threonine-protein kinase 1 (Homo sapiens) (UniProt Q9BXA7); settings: at 0.1 µM
# T3 sequence (whole entry): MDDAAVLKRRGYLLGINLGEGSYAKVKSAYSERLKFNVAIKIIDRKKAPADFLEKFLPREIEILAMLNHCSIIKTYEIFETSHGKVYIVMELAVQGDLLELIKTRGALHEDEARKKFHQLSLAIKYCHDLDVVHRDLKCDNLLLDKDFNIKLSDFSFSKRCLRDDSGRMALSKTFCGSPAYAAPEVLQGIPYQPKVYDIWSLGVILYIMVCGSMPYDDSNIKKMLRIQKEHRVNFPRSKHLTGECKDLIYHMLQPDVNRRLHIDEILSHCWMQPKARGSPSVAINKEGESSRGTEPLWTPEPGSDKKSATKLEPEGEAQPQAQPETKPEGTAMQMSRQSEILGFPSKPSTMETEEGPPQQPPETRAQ
# [13] = target: T3, Testis-specific serine/threonine-protein kinase 1 (Homo sapiens); settings: at 1 µM
# [14] = target: T4, Testis-specific serine/threonine-protein kinase 2 (Homo sapiens) (UniProt Q96PF2); settings: at 0.1 µM
# T4 sequence (whole entry): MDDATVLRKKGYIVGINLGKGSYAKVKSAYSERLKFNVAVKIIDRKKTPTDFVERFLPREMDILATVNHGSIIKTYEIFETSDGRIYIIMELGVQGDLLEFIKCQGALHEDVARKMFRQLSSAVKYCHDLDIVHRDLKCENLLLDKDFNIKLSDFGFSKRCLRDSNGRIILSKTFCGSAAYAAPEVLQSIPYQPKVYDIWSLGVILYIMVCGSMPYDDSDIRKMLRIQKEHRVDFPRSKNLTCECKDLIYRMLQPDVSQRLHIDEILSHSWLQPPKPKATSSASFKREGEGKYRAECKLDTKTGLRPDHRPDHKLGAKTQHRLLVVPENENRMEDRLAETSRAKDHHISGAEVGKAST
# [15] = target: T4, Testis-specific serine/threonine-protein kinase 2 (Homo sapiens); settings: at 1 µM
# [16] = target: Casein kinase I isoform alpha (Homo sapiens) (UniProt P48729); settings: at 0.1 µM
# Casein kinase I isoform alpha (Homo sapiens), sequence (P48729 2-337 limits assumed): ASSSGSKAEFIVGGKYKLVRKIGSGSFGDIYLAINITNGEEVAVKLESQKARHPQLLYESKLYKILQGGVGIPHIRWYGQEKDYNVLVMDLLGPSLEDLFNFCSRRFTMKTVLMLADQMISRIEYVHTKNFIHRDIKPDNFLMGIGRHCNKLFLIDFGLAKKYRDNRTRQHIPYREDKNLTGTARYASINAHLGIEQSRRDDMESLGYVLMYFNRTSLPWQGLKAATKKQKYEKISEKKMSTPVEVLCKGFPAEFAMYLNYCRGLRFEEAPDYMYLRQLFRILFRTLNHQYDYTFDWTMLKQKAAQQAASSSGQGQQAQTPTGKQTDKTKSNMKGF
# [17] = target: Casein kinase I isoform alpha (Homo sapiens) (UniProt P48729); settings: at 1 µM
# [18] = target: Casein kinase I isoform gamma-1 (Homo sapiens) (UniProt Q9HCP0); settings: at 0.1 µM
# Casein kinase I isoform gamma-1 (Homo sapiens), sequence (Q9HCP0 whole entry, looked up, canonical isoform): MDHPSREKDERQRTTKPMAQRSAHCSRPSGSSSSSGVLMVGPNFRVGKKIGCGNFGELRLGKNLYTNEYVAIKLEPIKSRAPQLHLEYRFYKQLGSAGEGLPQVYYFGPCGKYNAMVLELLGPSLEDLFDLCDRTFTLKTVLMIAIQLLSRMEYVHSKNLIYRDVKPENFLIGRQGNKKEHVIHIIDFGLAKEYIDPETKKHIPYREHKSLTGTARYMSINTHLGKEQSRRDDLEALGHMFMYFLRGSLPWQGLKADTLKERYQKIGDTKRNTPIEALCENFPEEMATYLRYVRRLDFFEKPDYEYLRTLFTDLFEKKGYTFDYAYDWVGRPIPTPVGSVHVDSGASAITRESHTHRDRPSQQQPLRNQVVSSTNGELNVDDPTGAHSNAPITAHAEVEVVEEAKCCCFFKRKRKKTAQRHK
# [19] = target: Casein kinase I isoform gamma-1 (Homo sapiens) (UniProt Q9HCP0); settings: at 1 µM
# [20] = target: Casein kinase I isoform gamma-2 (Homo sapiens) (UniProt P78368); settings: at 0.1 µM;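 also: values are mean inhibition figures reported as part of the GSK PKIS dataset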
# Casein kinase I isoform gamma-2 (Homo sapiens), sequence (P78368 whole entry, looked up, canonical isoform): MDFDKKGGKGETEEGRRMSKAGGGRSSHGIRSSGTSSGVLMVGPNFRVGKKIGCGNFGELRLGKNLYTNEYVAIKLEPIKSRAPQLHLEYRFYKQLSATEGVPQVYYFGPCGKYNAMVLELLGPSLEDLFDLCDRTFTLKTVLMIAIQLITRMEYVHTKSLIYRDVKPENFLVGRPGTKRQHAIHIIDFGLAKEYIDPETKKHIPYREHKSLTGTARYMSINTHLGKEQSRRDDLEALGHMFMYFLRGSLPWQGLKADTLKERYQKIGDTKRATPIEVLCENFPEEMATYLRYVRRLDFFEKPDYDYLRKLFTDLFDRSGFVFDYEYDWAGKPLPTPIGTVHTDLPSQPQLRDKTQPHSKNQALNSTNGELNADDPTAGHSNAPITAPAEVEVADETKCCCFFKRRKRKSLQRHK
# Serine/threonine-protein kinase pim-2 (Homo sapiens), sequence (Q9P1W9 whole entry, looked up): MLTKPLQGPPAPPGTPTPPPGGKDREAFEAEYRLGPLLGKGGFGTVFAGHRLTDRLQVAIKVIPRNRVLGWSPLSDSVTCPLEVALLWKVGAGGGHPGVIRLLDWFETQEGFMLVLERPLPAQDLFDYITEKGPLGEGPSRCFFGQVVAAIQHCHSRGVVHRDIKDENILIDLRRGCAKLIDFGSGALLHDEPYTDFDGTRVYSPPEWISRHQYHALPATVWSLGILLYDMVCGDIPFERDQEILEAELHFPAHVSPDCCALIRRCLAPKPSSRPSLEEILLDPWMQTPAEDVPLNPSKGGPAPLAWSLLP
Structure (SMILES),inhibition [1] [%],inhibition [2] [%],inhibition [3] [%],inhibition [4] [%],inhibition [5] [%],inhibition [6] [%],inhibition [7] [%],inhibition [8] [%],inhibition [9] [%],inhibition [10] [%],inhibition [11] [%],inhibition [12] [%],inhibition [13] [%],inhibition [14] [%],inhibition [15] [%],inhibition [16] [%],inhibition [17] [%],inhibition [18] [%],inhibition [19] [%],inhibition [20] [%]
COc1cc2ncnc(Nc3ccc4c(cnn4Cc4ccccc4)c3)c2cc1OC,2.31,-0.75,1.06,0.57,0.85,4.47,5.69,4.37,3.7,0.22,1.45,2.62,3.63,0.21,0.75,1.02,1.16,1.64,2.33,1.06
CCn1c(-c2nonc2N)nc2c(C#CC(C)(C)O)nc(OCCNC)cc21,1.04,0.16,3.51,1.21,1.03,6.97,10.6,3.14,9.54,3.53,8.57,5.86,18,1.75,2.65,3.87,8.13,3.33,4.48,3.26
NS(=O)(=O)c1ccc(NC=C2C(=O)Nc3ccc4ncsc4c32)cc1,5.46,2.4,13.1,2.33,13.9,5.99,34.1,9.07,40.7,13.4,65.6,8.91,33.5,2.62,3.73,4.2,22.3,5.22,18.2,3.58
NC(=O)c1cccc(Nc2nccc(Nc3cccc(F)c3)n2)c1,0.31,0.13,2,0.33,-0.56,9.14,37,7.47,25.1,1.55,6.93,-0.18,0.75,0.59,-0.96,-0.75,1.32,0.88,1.67,0.97
Nc1nccc(-c2c(-c3ccc(F)cc3)nn3cc(C(F)(F)F)ccc23)n1,0.77,0.74,0.92,0.34,0.16,-0.43,1.61,-1.04,-1.57,-2.75,-0.2,0.37,1.13,0.32,-0.24,0.88,10.8,0.74,2.65,0.3
Cc1ccc(C(=O)NC2CC2)cc1-c1ccc2[nH]ncc2c1,0.98,1.05,4.89,-1.55,-1.4,-8.63,-5.39,-3.95,-7.9,-3.58,-1.07,-1.33,-2.04,-2.24,-1.65,-6.12,-2.96,-3.43,-2.76,-2.87
COC(=O)c1cncc(/C=C/c2c(C)cc(O)cc2C)c1,0.09,0.93,3.35,1.73,2.57,19.2,84.3,5.81,20,1.26,3.98,2.95,5.68,0.9,0.8,1.49,4.06,3.02,4.65,2.68
Cc1cc(-c2ccccn2)cc(C)c1/C=C/c1cncc(-c2nn[nH]n2)c1,-0.15,1.13,3.53,1.22,1.42,18.9,74.7,5.34,21.5,3.59,2.21,4.23,4.46,1.85,2.37,3.47,7.87,6.09,4.39,2.75
Cc1ccc(O)cc1Nc1ccnc2ccc(S(C)(=O)=O)cc12,0.8,0.69,1.04,2.48,2.77,47.2,89.6,15.8,52.6,2.4,9.14,3.95,4.63,2.41,3.33,11.9,43.8,4.05,7.45,4.13
Cc1ccc2c(-c3ccnc(Nc4ccc5c(c4)OCCO5)n3)c(-c3ccc(C(F)(F)F)cc3)nn2n1,1.63,0.32,0.77,0.37,0.83,0.02,-0.13,10.8,0.48,0.84,4.69,1.7,2.26,0.67,0.47,0.54,-3.1,1.24,1.97,0.1
CS(=O)(=O)Nc1cccc(-c2ccc3c(NC(=O)C4CC4)n[nH]c3c2)c1,1.38,-0.62,-2.53,0.1,-1.16,-0.72,5.25,-2.65,9.32,-0.1,3.56,1.06,0.45,0.02,-1.13,1.72,1.75,0.64,3.47,-0.83
CN(C)C(=O)O[C@H]1CN[C@H](C#Cc2cc3ncnc(Nc4ccc(OCc5cccc(F)c5)c(Cl)c4)c3s2)C1,0.45,-0.1,-1.11,0.7,-0.94,4.32,5.89,11.5,12.2,-0.37,4.42,1.61,0.19,0.42,-1.25,-3.89,2.94,1.92,2.06,2.17
COc1cc2ncnc(Nc3ccc(C)c(O)c3)c2cc1OC,2.78,2.48,4.22,3.96,2.36,5.14,33.2,7.06,18.9,1.88,5.95,3.91,3.21,1.77,2.03,4.56,5.91,4.01,4.87,4.2
